Compounds without any hit were thinned out: in the full panel of roughly 83,000, 20% have a hit.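 A percent growth of 40 corresponds to 60% growth inhibition; 0 means no net growth; -100 means all cells died. Active threshold: below 10.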 Unmarked numbers belong to inactive results. Activity calls are given as the source filed them.

This note sets out measurements from PubChem BioAssay (NCI).

The test system of the first assay is SR leukemia. The assay can be described thus: NCI-60 one-dose screen, 48 h (100 = growth as untreated, 0 = no growth, -100 = all killed). As to conditions: 10 µM unless noted.
With `CCOC(=O)c1c(C)[nH]c2ccc(O)cc12`, the growth was 101%. Regarding `CC(/C=N/NC(N)=S)Cc1ccc(C(C)C)cc1` (stereo not given), the growth is 135%. `Nc1ccc(C(=O)/C=C/c2ccccc2)cc1`: the growth is 46.9%. With `Cc1oc2c(C)c3oc(=O)cc(C)c3cc2c1CCl`, the growth is -10% (active). On the same count and under the same terms, then `O=C(/C(Cl)=N/O)c1ccc(-c2ccccc2)cc1`, with -24% (active); and `CC(C)c1ccc(Nc2n[nH]c(=S)s2)cc1`, with 101%; and `COc1cc2c(c(OC)c1OC)-c1ccc(NCc3ccccc3)c(=O)cc1[C@@H](NC(C)=O)CC2`, with 2.36% (active). With `CCCCCCCCCCCCCCCCSC(=NCC)NCC`, the growth is -43.3% (active). Take `CN(Cc1ccccc1)c1ccc(SC#N)cc1`: the growth was -6.68% (active). For the compound `CC(=O)Nc1ccc(C(=O)CCl)cc1`, the growth is -17.9% (active).

Consider `O=[N+]([O-])c1ccc(N2CCN(Cc3ccccc3)CC2)c2c1no[n+]2[O-]`, for which the growth is -47.7% (active). Regarding `CCOC(=O)NC(/C=C/c1ccccc1)NC(=O)OCC`, the growth is 103%. As for `CCCCN(CCCC)CCCCCCCCCCO`, the growth is 81%. On to `S=C1SCN(Cc2cccs2)CN1Cc1cccs1`, for which the growth was 59.3%. For `CCOC(=O)/C(=C\c1ccc2ccccc2c1)P(=O)(OCC)OCC`, the growth is -19.4% (active). For the compound `Nc1ccc(Oc2ccccc2)c(Cl)c1`, the growth was 92.1%. For the compound `COc1ccc(C(Cn2ccnc2)Sc2ccc(Cl)c(Cl)c2)cc1` (stereo not given), the growth was 97.4%.

Turning to `O=[N+]([O-])/C(=C/c1ccccc1)c1ccccc1`, the growth was 88.5%. For the compound `CCCCCCC1N=C(N)N=C(N)N1c1cccc(Cl)c1` (stereo not given), the growth was 31.5%. On to `O=C1C=CC(=O)N1C1CCCCCCCCCCC1`, for which the growth is 5.7% (active).

For `Cc1nc(Sc2nc3ccc([N+](=O)[O-])cc3s2)sc1C`, the growth was -13.2% (active). Consider `Fc1ccc(NCCS)cc1`, for which the growth is 88.9%. The same measure, in the same setting: then `OCCOSCCO`, with 90.1%; and `COc1cc(OC)c(/C=C/c2c3ccccc3cc[n+]2C)c(OC)c1`, with -18.2% (active). As for `CC(C)(C)c1ccc(O)c(Br)c1`, the growth was 106%.

As to `O=C/C=C/c1ccc([N+](=O)[O-])cc1`, the growth is 87.1%.

As for `COc1ccc2nc3cc(Cl)ccc3c(NCCCCCN3CCCCC3)c2c1`, the growth was -17.9% (active).

As for `COc1cc(-c2ccc(-[n+]3nc(-c4ccc([N+](=O)[O-])cc4)nn3-c3ccc([N+](=O)[O-])cc3)c(OC)c2)ccc1-[n+]1nc(-c2ccc([N+](=O)[O-])cc2)nn1-c1ccc([N+](=O)[O-])cc1`, the growth was 40.2%. Take `O=C1C=CC(=O)N1c1cc(Cl)c(Cl)cc1Cl`: the growth is 81.5%. The same measure, in the same setting: then `CCc1cnc2ccccc2c1/C=C/c1ccc(N(C)C)cc1`, with 4.96% (active); and `O=[N+]([O-])c1ccc(C2N(Cc3ccc(Cl)cc3)CCN2Cc2ccc(Cl)cc2)cc1`, with 64.8%. For `Oc1ccc2c(c1)CCc1ccccc1-2`, the growth was 104%.

For the compound `COc1cc(/C=C2\SC(=S)N(/C=C/c3nc4ccccc4[nH]c3=O)C2=O)cc(OC)c1OC`, the growth was 63.6%. Take `CC(C)(C)CC(C)(C)c1ccc(OCCOCCSC(=N)N)cc1`: the growth is -24.4% (active).

The subject of the next assay is RPMI-8226 leukemia. The description is as above. The following applies: 10 µM unless noted.
Take `CCOC(=O)c1c(C)[nH]c2ccc(O)cc12`: the growth is 89.5%. With `CC(/C=N/NC(N)=S)Cc1ccc(C(C)C)cc1` (stereo not given), the growth is 104%. For `Nc1ccc(C(=O)/C=C/c2ccccc2)cc1`, the growth is 43%.

`Cc1oc2c(C)c3oc(=O)cc(C)c3cc2c1CCl`: the growth was 54.4%.

With `O=C(/C(Cl)=N/O)c1ccc(-c2ccccc2)cc1`, the growth is 85.2%. In the case of `CC(C)c1ccc(Nc2n[nH]c(=S)s2)cc1`, the growth is 108%. For `NC(=S)N/N=C\c1nccc2c(N)cccc12`, the growth was 15.5%. The same measure, in the same setting: then `COc1cc2c(c(OC)c1OC)-c1ccc(NCc3ccccc3)c(=O)cc1[C@@H](NC(C)=O)CC2`, with 8.4% (active); and `CCCCCCCCCCCCCCCCSC(=NCC)NCC`, with -43.3% (active); and `CN(Cc1ccccc1)c1ccc(SC#N)cc1`, with 74.8%.

Regarding `CC(=O)Nc1ccc(C(=O)CCl)cc1`, the growth is 25.2%. Still for that read-out and setting: then `O=[N+]([O-])c1ccc(N2CCN(Cc3ccccc3)CC2)c2c1no[n+]2[O-]`, with -15.1% (active); and `CCOC(=O)NC(/C=C/c1ccccc1)NC(=O)OCC`, with 101%; and `CCCCN(CCCC)CCCCCCCCCCO`, with 133%.

Consider `S=C1SCN(Cc2cccs2)CN1Cc1cccs1`, for which the growth is 58%.

In the case of `CCOC(=O)/C(=C\c1ccc2ccccc2c1)P(=O)(OCC)OCC`, the growth was -25.3% (active). Turning to `Nc1ccc(Oc2ccccc2)c(Cl)c1`, the growth is 101%. For `COc1ccc(C(Cn2ccnc2)Sc2ccc(Cl)c(Cl)c2)cc1` (stereo not given), the growth was 50.7%. Take `O=[N+]([O-])/C(=C/c1ccccc1)c1ccccc1`: the growth is 108%. On to `CCCCCCC1N=C(N)N=C(N)N1c1cccc(Cl)c1` (stereo not given), for which the growth was 14%. For `O=C1C=CC(=O)N1C1CCCCCCCCCCC1`, the growth is 31.1%.

As for `Cc1nc(Sc2nc3ccc([N+](=O)[O-])cc3s2)sc1C`, the growth was 2.79% (active). Turning to `Fc1ccc(NCCS)cc1`, the growth is 91%. For the compound `OCCOSCCO`, the growth is 133%. Turning to `COc1cc(OC)c(/C=C/c2c3ccccc3cc[n+]2C)c(OC)c1`, the growth was 6.51% (active). For `CC(C)(C)c1ccc(O)c(Br)c1`, the growth is 85%. `O=C/C=C/c1ccc([N+](=O)[O-])cc1`: the growth is 102%. In the case of `COc1ccc2nc3cc(Cl)ccc3c(NCCCCCN3CCCCC3)c2c1`, the growth was -27% (active). In the case of `COc1cc(-c2ccc(-[n+]3nc(-c4ccc([N+](=O)[O-])cc4)nn3-c3ccc([N+](=O)[O-])cc3)c(OC)c2)ccc1-[n+]1nc(-c2ccc([N+](=O)[O-])cc2)nn1-c1ccc([N+](=O)[O-])cc1`, the growth is 27.6%. For `O=C1C=CC(=O)N1c1cc(Cl)c(Cl)cc1Cl`, the growth was 99.8%. As to `Nc1cccc2cccc([N+](=O)[O-])c12`, the growth was 98.5%.

Turning to `CCc1cnc2ccccc2c1/C=C/c1ccc(N(C)C)cc1`, the growth was 67.3%.

As for `O=[N+]([O-])c1ccc(C2N(Cc3ccc(Cl)cc3)CCN2Cc2ccc(Cl)cc2)cc1`, the growth is 83.9%. For `Oc1ccc2c(c1)CCc1ccccc1-2`, the growth is 105%.

For `COc1cc(/C=C2\SC(=S)N(/C=C/c3nc4ccccc4[nH]c3=O)C2=O)cc(OC)c1OC`, the growth is 86.2%. With `CC(C)(C)CC(C)(C)c1ccc(OCCOCCSC(=N)N)cc1`, the growth was -43.6% (active).
